# Assay results published in PubChem BioAssay AID1706 (The Scripps Research Institute Molecular Screening Center, 2009).
# Hit rate of the full screen: of about 290,000 compounds, about 400 (0.14%) were called active. This excerpt belongs to a sample that is enriched for actives. A number with no mark means an inactive call. Cut-off read from the data, not from the text of the source: active = inhibition above about 12%; inactive = the rest.
# Target: Replicase polyprotein 1ab (Severe acute respiratory syndrome coronavirus) (UniProt P0C6X7)
# Experiment: SARS-CoV 3CLpro protease inhibitors, primary screen, biochemical, quenched FRET (AID 1706)
# Conditions: recombinant SARS-CoV 3CLpro, quenched FRET peptide cleavage; at 6 µM; hits give high values
row,Compound,inhibition
1,COc1cc(CCC(=O)N2CCN(c3ccccc3Cl)CC2)cc(OC)c1OC,-0.35%
2,CC(=O)c1cccc(NC(=S)N2CCCC2)c1,0.53%
3,Cc1cccc(N2C(=O)N3[C@H](c4ccc(F)cc4)[C@@H]4C(=O)N(C5CCCCC5)C(=O)[C@@H]4[C@]3(Cc3ccccc3)C2=O)c1,9.1%
4,COc1cc2c(cc1OC)CN(C(=O)c1cc(=O)c3ccccc3o1)CC2,-3.13%
5,COc1ccc(/C=C(\C#N)c2c[nH]c3ccccc23)cc1,14.6% (active)
6,CC(=O)N1CCN(C(=O)C2(NC(=O)Nc3ccc(C)cc3)CCCCC2)CC1,-11.2%
7,CC(c1cccnc1)N(CCN(C)C)C(=O)Nc1ccc(Cl)c(Cl)c1 (stereo not drawn),2.29%
8,CC(=O)c1cc(C#N)c(N2CCCCC2)nc1C,5.03%
9,O=C(O)/C=C/c1cn(Cc2ccccc2)nc1-c1cccs1,3.03%
10,Cc1cc(-c2ccc(S(=O)(=O)N3CCN(c4cccc(C(F)(F)F)c4)CC3)s2)on1,10.1%
11,CCC(C)(C)NC(=O)C(c1ccc(O)cc1)N(C(=O)Cn1nnc2ccccc21)c1ccc(NC(C)=O)cc1 (stereo not drawn),27.5% (active)
12,Clc1ccc(Cc2nn3c(-c4ccncc4)nnc3s2)cc1,2.77%
13,Cc1ccc(S(=O)(=O)N2CC(C)N(S(C)(=O)=O)C2)cc1 (stereo not drawn),-3.38%
14,CCOC(CNC(=O)C(=O)NCC(c1ccco1)N1CCN(c2ccc(OC)cc2)CC1)OCC (stereo not drawn),-3.43%
15,Cc1nn(C)c(C)c1C(C)NC(=O)c1ccc(OC2CCN(Cc3ccccn3)CC2)cc1 (stereo not drawn),3.56%
16,CCN(CC)S(=O)(=O)c1ccc(Cl)c(C(=O)NCCN2CCOCC2)c1,-0.28%
17,CCNS(=O)(=O)c1ccc(NC(=O)Nc2cccc(C(F)(F)F)c2)cc1,-1.22%
18,O=C(NCCCN1CCOCC1)C1CCCN(S(=O)(=O)N2CCCCC2)C1 (stereo not drawn),0.26%
19,Cc1ccc(C(=O)NCCN2CCOCC2)cc1C,13.4% (active)
20,Cc1ccc(C)c(NC(=O)c2cc(-c3cc(C)cc(C)c3O)n[nH]2)c1,5.71%
21,CC(C)(C)C1CCC(C(=O)NCC(c2cccs2)N2CCOCC2)CC1 (stereo not drawn),4.8%
22,Cc1nn2c(=O)cc(COC(=O)c3ccc(NC(=O)C(C)(C)C)cc3)nc2s1,-0.62%

row,Compound,inhibition
1,O=C(c1c(F)cccc1Cl)N1CCN(S(=O)(=O)c2ccc3c(c2)OCCCO3)CC1,-1.16%
2,O=C(COc1ccc(S(=O)(=O)Nc2cccc(C(F)(F)F)c2)cc1)N1CCOCC1,-1.24%
3,CN1CCN(CC(=O)Nc2cccc([N+](=O)[O-])c2)CC1,15.7% (active)
4,Cc1cc(C)cc(NS(=O)(=O)Cc2ccccc2)c1,-7.45%
5,CS(=O)(=O)N(Cc1ccccc1Cl)c1ccc(C(=O)NCc2cccnc2)cc1,1.33%
6,COc1ccc(N2CC(C(=O)NCCS(=O)(=O)N3CCN(c4ccccc4)CC3)CC2=O)cc1 (stereo not drawn),0.28%
7,CSc1ncccc1C(=O)NCc1ccccc1Cl,0.88%
8,COc1ccc(C(CNC(=O)c2cc3c(s2)CCCC3)N2CCOCC2)cc1 (stereo not drawn),0.58%
9,CCc1ccc(N(C(=O)c2csnn2)C(C(=O)NC2CCCCC2)c2ccncc2)cc1 (stereo not drawn),0.17%
10,Cc1ccc(S(=O)(=O)N[C@@H](Cc2ccccc2)C(=O)N2CCC(C(=O)N[C@H](C(=O)O)C(C)O)CC2)cc1 (stereo partly drawn),-4.09%
11,O=C(/C=C/c1ccc(F)cc1)Nc1cccc(S(=O)(=O)Nc2cccc(C(F)(F)F)c2)c1,5.74%
12,Cc1ccc(CNC(=O)CCNC(=O)Cn2ccc3ccccc3c2=O)cc1,3.36%
13,CCC(C)(C)NC(=O)CN(C(=O)CCC(=O)Nc1nccs1)c1ccc2c(c1)OCO2,-3.34%
14,O=C1CCCCN1CCCC(=O)N1CCCC(Nc2ccc(F)cc2)C1 (stereo not drawn),-2.27%
15,Cc1ccccc1-c1nc(CS(=O)(=O)CC(=O)NC(C)c2ccccc2)c(C)o1 (stereo not drawn),-0.9%
16,COc1ccc(Cl)cc1NS(=O)(=O)c1cccc(C(=O)NCC2CCCO2)c1 (stereo not drawn),-1.42%
17,COc1ccccc1CNC(=O)C1CCN(S(=O)(=O)c2ccc3c(c2)OCCO3)CC1,0.14%
18,O=C(NCc1ccccc1)c1ccc(S(=O)(=O)Nc2cccc(C(F)(F)F)c2)cc1,17.3% (active)
19,CC(=O)N1CCCc2cc(S(=O)(=O)N3CCCC(C(=O)N4CCN(c5cccc(Cl)c5)CC4)C3)ccc21 (stereo not drawn),-4.69%
20,Cc1ccc(CS(=O)(=O)CCC(=O)NCc2ccc(F)cc2)cc1,-1.28%
21,CC(C)NC(=O)COCc1cc(-c2ccc3c(c2)OCO3)on1,3.95%
22,COc1ccccc1/C=C/C(=O)NC(=S)N1CCOCC1,2.02%

row,Compound,inhibition
1,CCCCNC(=O)N(O)C1N(/N=C/c2ccc(N(C)C)cc2)C(=S)SC1(C)C (stereo not drawn),77.3% (active)
2,C[C@@]12C(=O)N(c3cccc(Br)c3)C(=O)N1[C@H](c1ccc(Cl)cc1)[C@@H]1C(=O)N(C3CCCCC3)C(=O)[C@@H]12,32.5% (active)
3,COc1cccc(Cn2cc(/C=N/NC(=O)c3cc(O)cc(O)c3)c3ccccc32)c1,6.16%
4,COc1ccccc1N1CCN(C(=O)c2cc(=O)c3cc(C)ccc3o2)CC1,-1.99%
5,O=C(Nc1cccc(NC(=O)c2ccccc2[N+](=O)[O-])c1)c1ccccc1Cl,0.79%
6,c1ccc2c(-c3nn4nnnc4c4ccccc34)cccc2c1,-0.16%
7,Cc1cccc2c1N(CC(=O)OC(C)C)C(=O)C2=O,4.13%
8,COCCNC(=O)C(c1ccc(C)o1)N(Cc1ccccc1)C(=O)Cn1nnc2ccccc21 (stereo not drawn),0.75%
9,Cc1c(C(=O)NCCN2CCOCC2)sc2nc(-c3ccc(F)cc3)cn12,3.35%
10,CC(C)Nc1ccc(-n2nc3ccccc3[n+]2[O-])cc1,-2.9%
11,CCC(=O)c1cn(CCOc2ccccc2OC)c2ccccc12,1.13%
12,CN(CC(=O)Nc1cccc(F)c1)CC(=O)Nc1cccc([N+](=O)[O-])c1,0.23%
13,CC12CCC(C(=O)N(NC(=O)c3ccccc3O)C1=O)C2(C)C (stereo not drawn),5.94%
14,CC(C)(C)c1ccccc1NC(=O)CN1C(=O)NC2(CCCC2)C1=O,0.18%
15,Cc1cccc2c1N(CCOc1ccccc1)C(=O)C2=O,17.8% (active)
16,O=c1[nH]c(/C=C\c2cccc(C(F)(F)F)c2)nc(O)c1[N+](=O)[O-],-0.63%
17,CCOC(=O)c1cccc(NC(=O)C2CCN(c3ncnc4c3nc3n4CCCCC3)CC2)c1,6.86%
18,COc1ccc(/C=C2\SC(=O)N(CCC(=O)NCCCn3ccnc3)C2=O)cc1,-3.79%
19,CC(C)(C)C(=O)NC1CC2CCCC(C1)N2C(=O)Nc1ccccc1F (stereo not drawn),-4.3%
20,O=C(CN1C(=O)C2C3C=CC(C3)C2C1=O)NCC1COc2ccccc2O1 (stereo not drawn),2.22%
21,CC(=O)c1cnc(Nc2nc(C)c3cc(C)ccc3n2)nc1C,2.54%
22,COC(=O)c1ccc2c(=O)n(CCN3CCOCC3)c(SCC(=O)Nc3cccc(OC)c3)nc2c1,-4.67%

row,Compound,inhibition
1,Oc1ccc2ccc3cccc[n+]3c2c1,3.63%
2,O=C(NC1CCC(O)CC1)c1ccccc1OCc1ccc(F)cc1 (stereo not drawn),0.54%
3,CN1CCN(C(=O)c2ccc(NS(=O)(=O)c3ccccc3)cc2)CC1,-0.96%
4,Cc1cccc(-c2noc(CCC(=O)NC3CCCC3)n2)c1,-2.1%
5,COc1cccc(CC2(CO)CCCN(Cc3ccc(OC(F)F)cc3)C2)c1 (stereo not drawn),-5.59%
6,CCn1c(/C=C/Nc2ccccc2)[n+](CC)c2ccc(C(=O)OCC(F)(F)F)cc21,-5.62%
7,CC(=O)Nc1ccc(S(=O)(=O)N(C)CC(=O)NCCC2=CCCCC2)cc1,-0.77%
8,COc1cccc(C(=O)NC(=O)Nc2nc(C)cc(C(F)(F)F)n2)c1,-0.93%
9,CC(C)c1c(C(=O)N/N=C/c2ccc(-c3ccccc3)cc2)nnn1-c1nonc1N,1.56%
10,CCC(C)N1C(=S)SC(C)(C)C1N(O)C(=O)NC1CCCCC1 (stereo not drawn),-0.75%
11,CC(Sc1nnc(CNC(=O)c2ccccc2F)n1C)C(=O)Nc1nccs1 (stereo not drawn),-0.59%
12,COc1ccc2[nH]cc(/C=C(/C#N)S(=O)(=O)c3ccccc3)c2c1,4.75%
13,COc1cccc(N(C(=O)CNC(=O)c2ccco2)C(C(=O)NC2CCCCC2)c2cccnc2)c1 (stereo not drawn),0.2%
14,Cn1c(=O)c(=O)n(C)c2cc(S(=O)(=O)CCC(=O)N3CCCCC3)ccc21,-7.51%
15,CC(=O)c1cc(-c2ccccc2)[nH]c1N1CCCC1,57.1% (active)
16,CCN1CCN(C(=O)C2CCCN(S(=O)(=O)c3ccc(OC)c(OC)c3)C2)CC1 (stereo not drawn),-7.47%
17,O=C(O)c1ccc(NC(=O)c2cn(-c3ccccc3)nc2-c2ccc(Cl)cc2)cc1,12.7% (active)
18,COc1ccc(N(Cc2ccc(N(C)C)cc2)C(=O)c2ccc(S(C)(=O)=O)cc2)cc1,0.16%
19,Cc1ccc(C(CNC(=O)Nc2ccccc2)N2CCN(C)CC2)cc1 (stereo not drawn),-5.22%
20,CN1CN(C)c2ccc([N+](=O)[O-])c3cccc1c23,2.09%
21,CC(C)c1ccc(C2C(C(=O)c3ccco3)=C(O)C(=O)N2CC2CCCO2)cc1 (stereo not drawn),-0.41%
22,CN(C)S(=O)(=O)c1cccc(C(=O)OCC(=O)N2CCCC2=O)c1,0.39%
